# Screening data: PubChem, National Center for Advancing Translational Sciences (NCATS)
# HPGD block: inhibitors of human 15-hydroxyprostaglandin dehydrogenase (HPGD); Potency, µM, for inactives: top-dose activity change, negative = inhibition, actives largely listed as inhibitors; purified HPGD, NADH fluorescence kinetic, PGE2 substrate; P15428; 4.3% of 150,000 active; further: potency means the concentration at half of the fitted maximal effect
#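 NADH formation kinetics: reaction with 30 uM PGE2 and 1 mM NAD+ (final), 20 nM enzyme, Tris-HCl pH 8 with Tween 20, after 15 min compound preincubation at room temperature. Fluorescence change, last versus first of five reads.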
# ALDH1A1 inh: blocks purified human ALDH1A1 activity. P00352. Purified ALDH1A1, NADH fluorescence, propionaldehyde substrate. Potency, µM (titrated, usually from 75.3 µM), for inactives: at the highest dose activity, negative = inhibition, hits mostly inhibitors. 7.3% of 220,000 active. AID 1030;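 further: potency means the concentration at half of the fitted maximal effect; plate controls were no enzyme wells and a reference inhibitor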
# Target sequence (P00352 whole entry, looked up): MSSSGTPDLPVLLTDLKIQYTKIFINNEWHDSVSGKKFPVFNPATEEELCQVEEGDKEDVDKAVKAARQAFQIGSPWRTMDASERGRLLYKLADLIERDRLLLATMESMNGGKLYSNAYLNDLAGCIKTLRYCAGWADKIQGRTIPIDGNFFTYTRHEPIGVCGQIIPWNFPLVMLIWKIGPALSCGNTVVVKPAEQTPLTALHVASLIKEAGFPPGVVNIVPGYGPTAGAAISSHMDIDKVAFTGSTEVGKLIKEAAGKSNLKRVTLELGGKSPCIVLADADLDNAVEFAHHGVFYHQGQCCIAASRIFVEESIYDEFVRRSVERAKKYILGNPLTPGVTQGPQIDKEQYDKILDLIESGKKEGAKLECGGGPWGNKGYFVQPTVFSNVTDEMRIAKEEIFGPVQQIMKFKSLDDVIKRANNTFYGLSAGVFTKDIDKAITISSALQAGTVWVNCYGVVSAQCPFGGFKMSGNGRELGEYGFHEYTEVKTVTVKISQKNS
# PNC inhibitor: perinucleolar compartment assembly inhibition; 3.1% of 140,000 active; PC3M PTB-GFP, PNC prevalence imaging, 16 h; stronger effect = lower value; activity change (PNC), negative = inhibition, % at 10 µM;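 active means readout at or below -70, meaning at least 70% loss of cells showing the perinucleolar compartment, a nuclear body marking cancer cells; inconclusive means readout between -30 and a set limit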;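 further: plate controls were DMSO wells for no effect and camptothecin positive control wells for full effect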
#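 PC3M cells stably expressing PTB-GFP, 750–1000 cells/well, treated 16 h at 37 °C with compound (23 nl of library stock), in duplicate. After paraformaldehyde fixation and Hoechst stain, imaged at 20x; PNC prevalence scored by image analysis.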
# Starred values were filed as active, the others as inactive; ? = inconclusive; · = no result given; [ ] = dose if it differs, or a comment. A selection: hits, their analogues and other compounds. The true share with any hit is near 11%. Unless noted, the call rests on the fitted dose curve; in most records, active means well fitted inhibition curve with a large enough effect (not every such curve was filed as active); inconclusive means small, poorly fitted or top-dose-only effect, or another doubt; inactive means no such curve, though single readings can be large or run the other way. Unless noted, on the % scale 0 is the no-effect control and ±100 the full control effect.
SMILES,HPGD block,ALDH1A1 inh,PNC inhibitor
CC(C)OCCCNS(=O)(=O)c1ccc2ccccc2c1,-2%,-7%,4
Cn1cnnc1SC(C(=O)Nc1cc(Cl)cc(Cl)c1)c1ccccc1 (stereo unspecified),-9%,-1%,-12
CCN(CC)CCn1c(-c2ccc(C)cc2)nc(=S)c2c1CC(C)(C)OC2,·,0%,·
CC(/C=N/n1c(-c2ccc(Cl)cc2)n[nH]c1=S)=C\c1ccco1,·,28µM*,?
O=C(Nc1nc2ccccc2s1)C1CC(=O)N(c2ccc(F)cc2)C1 (stereo unspecified),0%,-3%,27
COc1ccc(-n2nnnc2-c2cn(C)nc2C(F)(F)F)cc1,-6%,15%,27
O=C(COC(=O)c1cccc(NS(=O)(=O)c2ccc(F)c(F)c2)c1)NC(=O)NC1CCCCC1,-17%,?,24
CC1(C)CC(=O)C(C(=O)Cc2ccccc2[N+](=O)[O-])C(=O)C1,-12%,6%,?
O=C1CCCN1c1ccc(S(=O)(=O)Oc2ccc(Cl)cc2)cc1[N+](=O)[O-],7.9µM*,-12%,-3
O=C1[C@H]2[C@H]3[C@H](O)[C@H](O)C/C(=N/OCc4ccccc4)[C@H]3CC[C@@H]2C(=O)N1C1CCCCC1,·,-8%[13.5 µM],·
Cn1c(SCC(=O)N2CCCc3ccccc32)nnc1-c1ccco1,·,2%,-17
CC(c1nnc(SCC(=O)N2CC(=O)Nc3ccccc32)n1Cc1ccccc1)N(C)C (stereo unspecified),4%,-5%,-4
Cc1ccnc(NS(=O)(=O)c2cnc(Cl)c(Br)c2)c1,-18%,?,?
O=c1[nH]c2ccc(Cl)cc2c(-c2ccccc2)c1N1CCN(CCO)CC1,?,?,5
CC(NC(=O)/C(C#N)=C/c1ccc(C(=O)O)cc1)c1ccccc1 (stereo unspecified),-10%,0%,38
CCOc1cc(C(=O)N2CCN(C/C=C/c3ccccc3)CC2)cc(OCC)c1OCC,-3%,1%,21
COc1ccc(/C=C2/SC(=S)N(CCC(=O)O)C2=O)cc1,-26%,?,38
Cc1ccccc1SCc1noc(C(=O)NC(C)C)c1C(=O)O,-22%,?,-91*
C/C(=N/NC(=O)c1ccco1)c1cccnc1,·,-4%,·
CC1(C)Cc2cccc(OCC(=O)N3CCN(S(=O)(=O)c4ccccc4)CC3)c2O1,-4%,-12%,19
O=C(COC(=O)c1cc(=O)[nH]c(=O)[nH]1)Nc1cccc(S(=O)(=O)N2CCCCC2)c1,·,4%,·
CC1=CC(=O)[C@@H]2C[C@H]1C2(C)C,3%,-1%,·
CC(CCc1ccccc1)NC(=O)C1CCN(C(=O)c2sccc2-n2cccc2)CC1 (stereo unspecified),-9%,0.35µM*,32
O=C(NNC(=O)c1cccnc1SCc1cccc([N+](=O)[O-])c1)c1ccc(F)cc1,-8%,-9%,-87*
COc1ccc(N(C(=O)c2ccco2)S(=O)(=O)c2ccc(F)cc2)cc1,28µM*,-1%,39
SMILES,HPGD block,ALDH1A1 inh,PNC inhibitor
CCC(=O)NCCNc1ccc([N+](=O)[O-])cn1,-17%,1%,-81*
O=C(CSc1nnc(-c2c[nH]c3ccccc23)o1)N1c2ccccc2CCc2ccccc21,-21%,3.5µM*,34
COc1cc(NC(=S)NC(=O)c2c(OC)cccc2OC)ccc1NC(=O)c1cccs1,-8%,-8%,-27
Cc1ccc(C(C(=O)NC2CCCC2)N2CCCCC2)cc1 (stereo unspecified),-8%,9%,-17
CCOC(=O)Cn1cnc2c(nnn2Cc2ccc(Cl)cc2)c1=O,-13%,-6%,-24
COc1ccc(CNc2nc3ccccc3n2Cc2ccc(Cl)cc2)cc1OC,-2%,14%,36
CCCCn1c(SCc2cccc([N+](=O)[O-])c2)nc2ccsc2c1=O,-7%,?,93
CCCn1nc(NC(=O)c2cccs2)c2cc3cc(OC)ccc3nc21,?,?,-90*
C=CCn1c(C)cc(C(=O)CSc2nc3ccccc3[nH]2)c1C,?,-8%,?
CC(C)(C)c1[nH]nc2c1C(Cc1ccccc1)C(C#N)=C(N)O2 (stereo unspecified),-8%,-4%,?
COc1ccc2[nH]c3c(=O)n(CCCCCC(=O)NCCC(C)C)c(=S)[nH]c3c2c1,·,5%,·
COc1ccc2c(CCNC(=O)CN3C(=O)c4ccccc4C3=O)c[nH]c2c1,-7%,-6%,?
CC1(C)CC(=O)C2=C(C1)OC(c1ccc(O)cc1)C(C#N)=C2N (stereo unspecified),-19%,1.1µM*,-18
O=C(CN1CCN(c2ccccn2)CC1)Nc1ccc(OCc2ccccc2)cc1,-8%,?,62
CCOC(=O)c1c(C)[nH]c(-c2csc(N)n2)c1C,·,11µM*,·
COc1cccc(-n2nnc3c(=O)n(Cc4cccc(F)c4)cnc32)c1,14µM*,4%,-3
COc1ccc(C(=O)NCCSCc2ccccc2)cc1OC,·,-6%,·
O=C1CS/C(=C/C(=O)c2ccccc2)N1,20µM*,-7%,?
O=C(NCc1ccncc1)Nc1ccc(F)cc1,-9%,4%,?
CC(C)C(NC(=O)C(Cc1ccc(O)cc1)NC(=O)C(NC(=O)C(F)(F)F)C(C)C)C(=O)O (stereo unspecified),-13%,2%,·
CN1CC2(C)OC(=O)C(Cl)=C2CC1c1ccccc1 (stereo unspecified),-2%,13µM*,38
Cc1ccccc1CSc1nnc(-c2ccncc2)o1,·,-10%,·
O=C(NC1CCCCC1)C(c1cccnc1)N(C(=O)c1ccc(Cl)nc1)C1CCCCC1 (stereo unspecified),·,8%,·
COC(=S)Nc1cccc(C(F)(F)F)c1,·,1%,·
CCCCNC(=O)C(c1ccc(OCC(=O)OC)c(C(=O)OC)c1)N(Cc1ccccc1)C(=O)CCCCCN1C(=O)NC(c2ccc(-c3ccccc3)cc2)C(C(=O)OCc2ccccc2)=C1C (stereo unspecified),-9%,2%,·
SMILES,HPGD block,ALDH1A1 inh,PNC inhibitor
C=C(N(C)C)[C@]1(C)C[C@H]1[C@H](NC(=O)CNC(=O)OCc1ccccc1)c1ccccc1,-2%,-4%,·
COc1ccc2nc(NC(=O)C(NS(=O)(=O)c3cccs3)C(C)C)sc2c1 (stereo unspecified),-13%,-3%,3
COc1ccc(C2(O)CCN(CC(=O)Nc3nc(-c4ccccc4)cs3)CC2)cc1,·,6%,·
Cc1cccc(-c2nc3sc(C)cc3c(=O)o2)c1,·,-14%,·
CCc1cccc2c1NC(=O)C21N2CCCC2C(C(=O)c2ccc3ccccc3c2)C12C(=O)Nc1ccccc12 (stereo unspecified),-7%,20µM*,-4
CCOC(=O)c1c(-c2cccc([N+](=O)[O-])c2)csc1NC(=O)CCCOc1ccccc1,·,?,7
CN1CCc2nc3sc(C(=O)NCc4ccccc4)c(N)c3cc2C1,·,25µM*,·
O=C(Oc1ccc(C(=S)N2CCCCC2)cc1)c1ccccc1F,·,8.9µM*,·
COc1ccc(NC(=O)C2CC(=O)OC23CCOC(C)(C)C3)cc1 (stereo unspecified),-20%,2%,12
O=C(COc1cccc(NC(=O)c2ccccc2)c1)c1ccccc1,·,8%,·
O=C(Oc1ccccc1/C=C\C(=O)c1cc2ccccc2o1)c1ccccc1,-24%,11µM*,2
N#CCCn1cc(/C=N/NC(=O)c2ccncc2)c(-c2ccc(F)cc2)n1,-7%,18%,11
O=C(c1ccco1)N1CCN(C(=O)C2CCCO2)CC1 (stereo unspecified),-9%,1%,-100*
CC(NC(=O)CN(C)Cc1cccs1)c1ccccc1 (stereo unspecified),·,-6%,·
Cc1cc(C)nc(NC(=O)C(c2ccccc2)c2ccccc2)n1,-2%,-12%,-6
O=C(Nc1ccc(O)cc1C(=O)O)c1ccc2c(c1)C(=O)N(Cc1ccco1)C2=O,-13%,5.6µM*,?
CCOC(=O)c1ccc(OC(=O)CCCCCN=C(N)N)cc1,5%,-9%,·
C[C@H](N=C(NC#N)Nc1ccncc1)C(C)(C)C,-28%,-5%,·
O=C(COC(=O)CC12CC3CC(CC(Br)(C3)C1)C2)NC(=O)NCc1ccco1,3%,-7%,-8
